# Measured values: PubChem BioAssay (NCATS)
# Where “and” joins values, the source holds several entries; their conditions need not be identical. Equal entries are not always repeated. Unmarked numbers belong to inactive results. Inconclusive results are not listed. Calls of active or inactive are those of the source. Unless noted, calls follow the shape of the dose curve; as a rule, active = well fitted curve in either direction with a large enough effect (not every such curve was filed as active); inconclusive = small, poorly fitted or top-dose-only effect, or another doubt; inactive = flat fitted curve, though single readings scatter.
# How the values were obtained:
# [1] = Stat Signaling Pathway (AID 446); conditions: ME-180 (cervical carcinoma) SIE beta-lactamase reporter, IL-6 stimulated, 5 h; at 17.2 µM (top of the series) unless noted;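 also: ME-180 cervical cancer cells given 40 pM IL-6 alongside compound; SIE-controlled beta-lactamase reporter measured as 460/530 nm FRET emission ratio; % is scaled to controls: 0 for no effect and ±100 for the full control effect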
# Summary of the method: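 FRET read-out (405 nm excitation, 460/530 nm emission) of a beta-lactamase reporter under a STAT-inducible element in ME-180 cervical carcinoma cells. Cells with compound receive 40 pM IL-6 for 5 h. Values are normalised to AC90 stimulation and AC90 JAK-inhibitor controls.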
# [2] = target: Glucocorticoid receptor (Homo sapiens) (UniProt P04150); experiment: GR-GFP Redistribution (AID 450;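 active = compounds whose dose series gives a full or clear partial fitted curve of increased nuclear translocation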; also: potency is read from the fitted curve at half-maximal effect)
# Sequence of Glucocorticoid receptor (Homo sapiens) (P04150 whole entry, looked up, the tested form may be a part): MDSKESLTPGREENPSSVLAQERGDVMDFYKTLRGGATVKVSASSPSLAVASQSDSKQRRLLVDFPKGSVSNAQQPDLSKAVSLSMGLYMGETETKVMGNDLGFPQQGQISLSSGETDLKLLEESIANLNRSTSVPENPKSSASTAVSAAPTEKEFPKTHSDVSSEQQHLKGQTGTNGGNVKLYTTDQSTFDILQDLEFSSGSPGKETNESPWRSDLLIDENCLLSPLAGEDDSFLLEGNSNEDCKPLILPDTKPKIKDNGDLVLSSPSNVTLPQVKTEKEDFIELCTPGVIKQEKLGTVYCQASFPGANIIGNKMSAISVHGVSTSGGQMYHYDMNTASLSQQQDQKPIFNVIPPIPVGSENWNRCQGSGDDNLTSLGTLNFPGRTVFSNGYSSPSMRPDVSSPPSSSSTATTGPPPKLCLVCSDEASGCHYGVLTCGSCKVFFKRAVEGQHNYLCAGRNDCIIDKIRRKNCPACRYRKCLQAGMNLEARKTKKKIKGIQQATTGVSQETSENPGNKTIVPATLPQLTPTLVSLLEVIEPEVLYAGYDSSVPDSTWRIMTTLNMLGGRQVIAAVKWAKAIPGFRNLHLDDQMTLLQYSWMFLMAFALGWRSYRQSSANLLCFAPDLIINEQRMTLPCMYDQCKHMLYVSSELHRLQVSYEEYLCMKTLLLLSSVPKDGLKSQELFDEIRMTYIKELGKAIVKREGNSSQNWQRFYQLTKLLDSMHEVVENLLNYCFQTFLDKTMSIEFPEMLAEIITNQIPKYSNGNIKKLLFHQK
# [3] = target: Glucocorticoid receptor (Homo sapiens) (UniProt P04150); experiment: GR-EFC Redistribution (AID 451; calls by dose curve; also: potency is read from the fitted curve at half-maximal effect); conditions: CHO-K1 GR-EFC translocation, beta-gal luminescence, 2 h
# Summary of the method: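 CHO-K1 cells expressing nuclear EA and GR-ED fragments of b-gal; compounds titrated up to 46 uM final, 2 h at 37 C. GR nuclear translocation read as complemented b-gal luminescence after 1 h RT detection.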
# [4] = target: 3',5'-cyclic-AMP phosphodiesterase 4B (Homo sapiens) (UniProt Q07343); experiment: qHTS Assay for Inhibitors of PDE-IV (AID 607; active = well fitted activation curve with a large enough effect in the main read-out, with a control signal flat, not every such curve was filed as active; also: % of control where 0% means no effect)
# Sequence of 3',5'-cyclic-AMP phosphodiesterase 4B (Homo sapiens) (Q07343 whole entry, looked up): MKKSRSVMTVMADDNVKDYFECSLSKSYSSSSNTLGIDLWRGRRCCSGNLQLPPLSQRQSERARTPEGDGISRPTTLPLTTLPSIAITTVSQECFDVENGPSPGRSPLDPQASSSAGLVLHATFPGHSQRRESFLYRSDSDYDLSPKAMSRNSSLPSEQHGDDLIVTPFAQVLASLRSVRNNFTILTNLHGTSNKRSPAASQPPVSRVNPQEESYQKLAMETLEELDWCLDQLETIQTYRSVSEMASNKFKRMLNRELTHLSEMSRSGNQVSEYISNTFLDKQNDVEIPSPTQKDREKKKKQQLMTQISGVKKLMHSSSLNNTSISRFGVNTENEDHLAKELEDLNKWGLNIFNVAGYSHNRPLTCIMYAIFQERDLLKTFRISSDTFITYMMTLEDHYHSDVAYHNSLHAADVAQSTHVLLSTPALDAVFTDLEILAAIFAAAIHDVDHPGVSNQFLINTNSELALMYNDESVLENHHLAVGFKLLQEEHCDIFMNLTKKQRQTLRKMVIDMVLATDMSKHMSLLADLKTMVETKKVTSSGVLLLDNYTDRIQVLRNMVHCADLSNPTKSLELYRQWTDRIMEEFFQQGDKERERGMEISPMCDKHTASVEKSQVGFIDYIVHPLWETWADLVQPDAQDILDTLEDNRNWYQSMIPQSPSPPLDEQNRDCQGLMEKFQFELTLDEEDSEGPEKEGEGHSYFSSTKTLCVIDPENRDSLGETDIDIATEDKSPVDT
# Summary of the method: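 Cell-based read-out of cAMP via a modified cyclic nucleotide-gated channel and membrane potential dye (535/590 nm) in HEK293 cells expressing PDE4 endogenously. Compounds tested up to 22.9 uM final; 100 uM RO 20-1724 reference.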
# [5] = qHTS Assay for Identification of Small Molecule Antagonists for Thrombopoietin (TPO) Signaling Pathway (AID 918; active = well fitted curve in the direction sought with a large enough effect; an effect the other way counts as inactive or inconclusive; also: potency is read from the fitted curve at half-maximal effect; nearly all actives have a fitted effect of over 60% in size); conditions: TPO-dependent cell signaling reporter, antagonist mode
# Summary of the method: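 Inhibition read as reduced luciferase luminescence after 24 h at 37 C in IL-3-deprived Ba/F3 cells carrying human TPO receptor and GPIIb-promoter reporter, stimulated with 26 pM TPO (final, its EC50) alongside compound.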
# [6] = target: Pyruvate kinase (Leishmania mexicana) (UniProt Q27686); experiment: qHTS Validation Assay for Inhibitors of Leishmania Mexicana Pyruvate Kinase (AID 945; active = well fitted curve in the direction sought with a large enough effect; an effect the other way counts as inactive or inconclusive;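 also: 0% = DMSO only neutral control wells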)
# Sequence of Pyruvate kinase (Leishmania mexicana) (Q27686 2-499 E452W): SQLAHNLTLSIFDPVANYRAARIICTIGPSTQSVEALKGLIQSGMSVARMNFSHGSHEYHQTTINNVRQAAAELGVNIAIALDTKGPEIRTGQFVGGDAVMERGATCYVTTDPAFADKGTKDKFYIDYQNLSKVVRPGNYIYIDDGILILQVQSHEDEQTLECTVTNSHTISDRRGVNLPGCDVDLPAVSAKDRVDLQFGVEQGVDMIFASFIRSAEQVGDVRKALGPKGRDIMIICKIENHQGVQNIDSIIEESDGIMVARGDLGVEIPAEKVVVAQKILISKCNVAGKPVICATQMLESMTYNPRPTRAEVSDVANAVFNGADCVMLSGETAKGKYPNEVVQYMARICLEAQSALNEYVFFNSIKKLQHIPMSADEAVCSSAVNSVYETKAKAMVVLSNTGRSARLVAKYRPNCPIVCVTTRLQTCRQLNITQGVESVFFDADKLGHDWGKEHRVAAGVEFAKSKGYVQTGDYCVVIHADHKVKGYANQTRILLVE
# Summary of the method: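 Read-out: luminescence from PKLight stop/detection reagent, data normalized to DMSO. Reaction: 0.2 nM E451W LmPYK, 0.5 mM PEP, 0.1 mM ADP, pH 7.2, 1 h room temperature.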
# [7] = target: Pyruvate kinase PKM (Homo sapiens) (UniProt P14618); experiment: qHTS Assay for Activators of Human Muscle Pyruvate Kinase (AID 954; active = well fitted curve in the direction sought with a large enough effect, not every such curve was filed as active;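 also: 0% = uninhibited enzyme and -100% = no enzyme or full thiadiazolimine inhibition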)
# Sequence of Pyruvate kinase PKM (Homo sapiens) (P14618 whole entry, looked up): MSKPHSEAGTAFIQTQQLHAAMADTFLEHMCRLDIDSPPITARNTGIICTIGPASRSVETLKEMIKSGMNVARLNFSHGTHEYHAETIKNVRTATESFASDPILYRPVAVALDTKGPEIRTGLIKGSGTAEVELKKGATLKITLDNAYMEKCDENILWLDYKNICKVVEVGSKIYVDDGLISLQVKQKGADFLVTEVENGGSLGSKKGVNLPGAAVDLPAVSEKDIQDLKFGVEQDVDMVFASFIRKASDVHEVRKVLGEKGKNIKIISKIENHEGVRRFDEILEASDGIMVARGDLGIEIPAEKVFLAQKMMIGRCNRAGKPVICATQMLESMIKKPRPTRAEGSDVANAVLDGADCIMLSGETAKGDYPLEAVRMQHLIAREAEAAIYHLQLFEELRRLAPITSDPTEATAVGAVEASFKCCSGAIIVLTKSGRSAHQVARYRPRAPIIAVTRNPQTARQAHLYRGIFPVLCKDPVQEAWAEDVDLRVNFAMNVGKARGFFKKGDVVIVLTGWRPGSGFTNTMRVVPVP
# Summary of the method: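 ATP production by PKM2 detected via luciferase luminescence after 1 h room-temperature reaction (0.1 nM enzyme, PEP at Km 0.5 mM, ADP 0.1 mM, pH 7.2 imidazole buffer). Inhibition scaled to no-enzyme control; activation referenced to 0.3 nM enzyme wells.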
# [8] = target: Alpha-galactosidase A (Homo sapiens) (UniProt P06280); experiment: Counterscreen for Glucocerebrosidase Inhibitors: qHTS Assay for Human alpha-Galactosidase at pH 4.5 (AID 992; active = well fitted curve in the direction sought with a large enough effect; an effect the other way counts as inactive or inconclusive; also: 0% is about no effect)
# Sequence of Alpha-galactosidase A (Homo sapiens) (P06280 whole entry, looked up): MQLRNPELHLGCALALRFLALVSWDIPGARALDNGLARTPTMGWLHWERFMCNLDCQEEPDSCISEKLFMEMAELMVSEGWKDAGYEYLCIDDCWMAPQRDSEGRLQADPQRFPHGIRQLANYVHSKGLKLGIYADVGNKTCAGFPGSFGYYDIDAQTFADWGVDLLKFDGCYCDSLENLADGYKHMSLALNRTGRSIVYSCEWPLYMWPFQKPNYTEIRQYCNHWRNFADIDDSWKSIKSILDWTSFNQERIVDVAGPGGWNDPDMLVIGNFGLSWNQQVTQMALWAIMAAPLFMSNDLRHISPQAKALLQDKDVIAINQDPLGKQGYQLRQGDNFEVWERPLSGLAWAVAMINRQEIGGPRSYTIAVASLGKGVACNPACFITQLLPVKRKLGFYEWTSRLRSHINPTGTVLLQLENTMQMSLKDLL
# Summary of the method: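 Fluorogenic 1536-well qHTS at pH 4.5 (citrate, Tween-20): 2 nM enzyme, 80 uM 4-MU-alpha-galactoside, 20 min room temperature, NaOH/glycine stop. Titration 0.7 nM to 77 uM, data normalized to no-enzyme and full-activity controls, Hill-fitted AC50.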
# [9] = target: alpha-glucosidase (Oryza sativa, rice) (UniProt Q653V4); experiment: Counterscreen for Glucocerebrosidase Inhibitors: qHTS Assay for Rice alpha-Glucosidase at pH 5.0 (AID 997; active = well fitted curve in the direction sought with a large enough effect; an effect the other way counts as inactive or inconclusive;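 also: 0% = full activity with enzyme and -100% = basal without enzyme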)
# Summary of the method: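 Endpoint fluorogenic assay at pH 5.0: compounds (0.7 nM to 77 uM) titrated against 4 nM rice enzyme and 400 uM 4-MU-alpha-glucoside for 20 min at room temperature; NaOH/glycine stop, read ex 365/em 440 nm, Hill-fitted AC50.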
# [10] = target: Mitogen-activated protein kinase 10 (Mus musculus) (UniProt Q61831); experiment: JNK3 AlphaScreen Assay (AID 530);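 also: kinase came from lysate of stimulated human HepG2 cells; signal reports phosphorylation of biotinylated GST-cJun 1-79 at Ser73 with 10 µM ATP; % is scaled to controls: 0 for no effect and ±100 for the full control effect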
# Summary of the method: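 Activity was read by AlphaScreen after JNK3-containing HepG2 lysate (cytokine pre-activated) phosphorylated biotinylated GST-cJun with 10 uM ATP at room temperature. Phospho-Ser73 cJun antibody with Protein-A acceptor beads provided detection.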
smiles,measurement,setting,value
CCOC(=O)c1[nH]c2ccc(Br)cc2c1NC(=O)CCN1CCC(C(=O)OCC)CC1,"activity, negative = inhibition",[1],-11%
same,Potency,[2],> 20.6 µM
CCOC(=O)c1c(C)n(C)c2ccc(O)c(CN3CCCCC3)c12,"activity, negative = inhibition",[1],18.3%
same,Potency,[2],> 20.6 µM
COCc1[nH]nc2c1C(c1sccc1C)C(C#N)=C(N)O2 (configuration not stated),"activity, negative = inhibition",[1],-24.3%
same,Potency,[2],> 20.6 µM
Cc1c(C)c2c(c(C)c1O)CC[C@@](C)(CN1CCN(c3cc(N4CCCC4)nc(N4CCCC4)n3)CC1)O2,"activity, negative = inhibition",[1],19.8% [at 38 µM]
same,Potency,[2],> 46 µM
same,Potency,[3],> 46 µM
same,Potency,[4],inactive
same,Potency,[5],10 µM (active)
same,Potency,[6],inactive
same,outcome,[7],inactive
same,outcome,[8],inactive
same,outcome,[9],inactive
COC(=O)c1ccccc1NC=C1C(=O)OC2(CCCCC2)OC1=O,"activity, negative = inhibition",[1],2.6%
same,Potency,[2],> 20.6 µM
CC1(C)Cc2c(sc3c2C2=NCCN2C=N3)CS1,"activity, negative = inhibition",[1],5.3%
same,Potency,[2],> 20.6 µM
CCN1CCc2c(C#N)c(N3CCCCC3)nc(NCc3ccccc3)c2C1,"activity, negative = inhibition",[1],5.55%
same,Potency,[2],> 20.6 µM
COc1cccc(-c2nc(NC(C)(C)C)c3ccccc3n2)c1O,"activity, negative = inhibition",[1],-74.9% (active)
same,Potency,[2],> 20.6 µM
CCOC(=O)C1CCN(c2nc3ccccc3nc2C(C#N)C(=O)NCCc2ccccc2)CC1 (configuration not stated),"activity, negative = inhibition",[1],-24.6%
same,Potency,[2],> 20.6 µM
CCCOC(=O)CSC1=C(C#N)C(c2ccccc2OCC)C(C#N)C(=O)N1 (configuration not stated),"activity, negative = inhibition",[1],-11.2%
same,Potency,[2],> 20.6 µM
CC(C)Cc1nc(N2CCN(C(=O)c3ccco3)CC2)c(C#N)c2c1CCC2,"activity, negative = inhibition",[1],-7.73%
same,Potency,[2],> 20.6 µM
Cc1cccc(C)c1OCC(=O)Nc1cccc(-c2nnc(-c3ccccc3)o2)c1,"activity, negative = inhibition",[1],-9.86%
same,Potency,[2],> 20.6 µM
CCOC(=O)CC(=O)CSc1nc(N)c(C#N)c(-c2ccc(Cl)cc2)c1C#N,"activity, negative = inhibition",[1],-16.4%
same,Potency,[2],> 20.6 µM
CC1(C)Cc2c(C#N)c(SCC(=O)c3ccccc3)nc(N3CCCC3)c2CO1,"activity, negative = inhibition",[1],6.65%
same,Potency,[2],> 20.6 µM
CN(CCCCCNC(=O)/C=N/O)Cc1ccccc1,"activity, negative = inhibition",[1],9.45%
same,Potency,[2],> 20.6 µM
C[C@]12CC[C@@H]3c4ccc(O)cc4C(=O)C[C@H]3[C@@H]1CC[C@@H]2O,"activity, negative = inhibition",[1],-2.37%
same,Potency,[2],> 20.6 µM
COC(=O)CC1=C(C(=O)OC)C(c2ccncc2)C(C#N)=C(N)O1 (configuration not stated),"activity, negative = inhibition",[1],0.288%
same,Potency,[2],> 20.6 µM
COc1ccc(C2C=C(c3ccc(C)cc3)Nc3ncnn32)cc1 (configuration not stated),"activity, negative = inhibition",[1],-14.5%
same,Potency,[2],> 20.6 µM
CSc1ccc2c(c1)N(CC[C@H]1CCCCN1C)c1ccccc1S2,"activity, negative = inhibition",[1],-7.21%
same,Potency,[2],> 46 µM and > 20.6 µM
same,Potency,[3],> 46 µM and > 20.6 µM
same,Potency,[10],inactive
same,Potency,[4],inactive
same,Potency,[5],12.6 µM (active)
same,Potency,[6],inactive
same,outcome,[7],inactive
same,outcome,[8],inactive
